From the supplement of paper PMC11219838 come the findings set out here.

Molecules are shown by their SMILES. A number with no mark means an inactive call.

The first experiment deals with Caenorhabditis elegans dauer (daf-2(e1370)). In words: proportion of mobile C. elegans dauer larvae relative to DMSO control (fraction of DMSO control); higher = more viable, less nematicidal, active = 0.63 or less; extreme values may be limits of the assay. As to conditions: 60 µM; 5 days; temperature: 20 °C. Put shortly: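 Synchronized C. elegans daf-2(e1370) larvae were held at 25 °C for 48 h on MYOB plates with E. coli OP50 to form dauers, and about 20 dauers were added per 96-well well in liquid NGM. Compound was pinned to 60 µM final (0.6% v/v DMSO), and sealed plates were shaken at 200 rpm for 5 days at 20 °C. The proportion of mobile worms was scored under a dissection microscope relative to DMSO controls and averaged over two biological replicates.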
Regarding `O=C(Nc1ccc(-c2noc(-c3ccc(F)cc3)n2)cc1)c1ccc(Br)o1`, the “proportion of mobile C. elegans dauer larvae” value is 1.
Same read-out and setting: as for `O=C(CSc1nnc(-c2ccc(Br)cc2)o1)NC1CCCCC1`, the figure is 1; as for `COc1cccc(-c2noc(-c3cc(C)ccc3C)n2)c1`, 1; as for `COc1ccc(C(=O)CSc2nnc(-c3ccccc3)o2)cc1`, 1.
On the same count and under the same terms, as for `CCOc1cc(-c2nc(-c3cccnc3)no2)cc(OCC)c1OCC`, the figure is 1; as for `O=C(CSc1nnc(-c2ccncc2)o1)Nc1ccccc1Cl`, 1; as for `N#Cc1ccccc1NC(=O)CSc1nnc(-c2ccccc2)o1`, 1.
Same read-out and setting: as for `c1ccc(CSc2nnc(-c3ccccc3)o2)cc1`, the figure is 1; as for `O=C(CSc1nnc(-c2cccnc2)o1)c1ccc2ccccc2c1`, 1; as for `COc1nc(C)ccc1-c1noc(-c2ccc(F)cc2)n1`, 1.
Turning to `CCCSc1nnc(-c2ccc(Cl)cc2Cl)o1`, the “proportion of mobile C. elegans dauer larvae” value was 0.143 (active).
Same read-out and setting: as for `Brc1cccc(-c2nnc(SCc3ccccc3)o2)c1`, the figure is 1; as for `Clc1ccc(-c2noc(COc3ccc4c(c3)OCO4)n2)cc1`, 1; as for `O=C(CSc1nnc(-c2ccco2)o1)c1ccc(Br)cc1`, 1.
Regarding `CCNC(=O)c1ccccc1-c1nc(-c2ccc(F)cc2)no1`, the “proportion of mobile C. elegans dauer larvae” value was 1.
Still for that read-out and setting: as for `Clc1ccccc1-c1noc(COc2ccc(Br)cc2)n1`, the figure is 1; as for `Fc1cccc(-c2nc(-c3ccccc3)no2)c1`, 1.
The same measure, in the same setting: with `O=C(CSc1nnc(-c2ccco2)o1)NC1CCCCC1` the figure was 1.
On the same count and under the same terms, as for `Cc1cc(OCc2nc(-c3ccncc3)no2)ccc1Cl`, the figure is 1.
`Clc1ccc(-c2nc(-c3ccncc3)no2)cc1Cl`: the “proportion of mobile C. elegans dauer larvae” value is 1.
The same measure, in the same setting: with `CC(=O)c1cccc(NC(=O)CSc2nnc(-c3ccccc3)o2)c1` the figure was 1.
Same read-out and setting: with `CCOc1ccc(-c2nc(-c3ccccc3C)no2)cc1` the figure was 1; with `COc1ccccc1-c1nc(-c2ccc(Cl)cc2Cl)no1`, 1; with `CCN(CC)C(=O)CSc1nnc(-c2cccc(Cl)c2)o1`, 1.
The same measure, in the same setting: as for `Brc1cccc(-c2nc(-c3cccnc3)no2)c1`, the figure is 1; as for `c1ccc(-c2noc(COc3ccc4c(c3)CCCC4)n2)cc1`, 1.
On to `COc1ccc(-c2noc(COc3ccccc3C)n2)cc1`, for which the “proportion of mobile C. elegans dauer larvae” value was 1.
The same measure, in the same setting: as for `Cc1cccc(OCc2nc(-c3ccc(-n4cccc4)cc3)no2)c1`, the figure is 1; as for `CCCc1ccc(-c2ccc(-c3nc(-c4ccccn4)no3)cc2)cc1`, 1.
Still for that read-out and setting: as for `COc1ccccc1-c1nnc(SCC(=O)Nc2ccc(C)cc2)o1`, the figure is 1; as for `CCOc1ccc(NC(=O)CSc2nnc(-c3ccccc3Cl)o2)cc1`, 1.
Turning to `Clc1ccccc1CSc1nnc(-c2ccncc2)o1`, the “proportion of mobile C. elegans dauer larvae” value was 1.
The same measure, in the same setting: as for `COc1ccccc1CC(=O)Nc1ccc(-c2noc(-c3ccccc3C)n2)cc1`, the figure is 1; as for `O=C(CSc1nnc(-c2ccc(Cl)cc2)o1)NC1CCCCC1`, 1; as for `Clc1cc(Br)ccc1OCc1nc(-c2cccnc2)no1`, 1.
Same read-out and setting: as for `COc1ccc(-c2nnc(SCC(=O)Nc3ccc(Br)cc3C(C)C)o2)cc1`, the figure is 1; as for `Cc1ccccc1-c1noc(COc2ccccc2)n1`, 1.
Same read-out and setting: with `Cc1cc(C)cc(NC(=O)CSc2nnc(-c3ccccc3)o2)c1` the figure was 1.
As for `COc1nc(C)ccc1-c1noc(-c2ccccc2Cl)n1`, the “proportion of mobile C. elegans dauer larvae” value is 1.

The next experiment deals with Ditylenchus dipsaci. The experiment is described as follows: proportion of mobile D. dipsaci (mixed stage) relative to DMSO control (fraction of DMSO control); higher = more viable, less nematicidal, active = 0.86 or less; extreme values may be limits of the assay. The note with it: 60 µM; 5 days; temperature: 20 °C. Put shortly: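 D. dipsaci were grown on pea plants in Gamborg B-5 agar and extracted through a filter funnel into water, and about 20 worms were added per 96-well well in distilled water. Compound was pinned to 60 µM final (0.6% v/v DMSO), and sealed plates were shaken at 200 rpm for 5 days at 20 °C. After 2 µL 1 M NaOH was added, mobile worms were scored microscopically. Mobility was expressed relative to DMSO controls and averaged over two biological replicates.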
Turning to `O=C(Nc1ccc(-c2noc(-c3ccc(F)cc3)n2)cc1)c1ccc(Br)o1`, the “proportion of mobile D. dipsaci” value is 1.
Still for that read-out and setting: as for `O=C(CSc1nnc(-c2ccc(Br)cc2)o1)NC1CCCCC1`, the figure is 1.
Same read-out and setting: as for `COc1cccc(-c2noc(-c3cc(C)ccc3C)n2)c1`, the figure is 1; as for `COc1ccc(C(=O)CSc2nnc(-c3ccccc3)o2)cc1`, 1; as for `CCOc1cc(-c2nc(-c3cccnc3)no2)cc(OCC)c1OCC`, 1.
Still for that read-out and setting: with `O=C(CSc1nnc(-c2ccncc2)o1)Nc1ccccc1Cl` the figure was 1; with `N#Cc1ccccc1NC(=O)CSc1nnc(-c2ccccc2)o1`, 1.
For the compound `c1ccc(CSc2nnc(-c3ccccc3)o2)cc1`, the “proportion of mobile D. dipsaci” value was 0.864.
`O=C(CSc1nnc(-c2cccnc2)o1)c1ccc2ccccc2c1`: the “proportion of mobile D. dipsaci” value was 1.
Still for that read-out and setting: with `COc1nc(C)ccc1-c1noc(-c2ccc(F)cc2)n1` the figure was 1.
On the same count and under the same terms, with `CCCSc1nnc(-c2ccc(Cl)cc2Cl)o1` the figure was 1; with `Brc1cccc(-c2nnc(SCc3ccccc3)o2)c1`, 1; with `Clc1ccc(-c2noc(COc3ccc4c(c3)OCO4)n2)cc1`, 1.
Still for that read-out and setting: as for `O=C(CSc1nnc(-c2ccco2)o1)c1ccc(Br)cc1`, the figure is 1; as for `CCNC(=O)c1ccccc1-c1nc(-c2ccc(F)cc2)no1`, 1.
With `Clc1ccccc1-c1noc(COc2ccc(Br)cc2)n1`, the “proportion of mobile D. dipsaci” value is 1.
The same measure, in the same setting: with `Fc1cccc(-c2nc(-c3ccccc3)no2)c1` the figure was 1.
Turning to `O=C(CSc1nnc(-c2ccco2)o1)NC1CCCCC1`, the “proportion of mobile D. dipsaci” value was 1.
As to `Cc1cc(OCc2nc(-c3ccncc3)no2)ccc1Cl`, the “proportion of mobile D. dipsaci” value was 1.
Turning to `Clc1ccc(-c2nc(-c3ccncc3)no2)cc1Cl`, the “proportion of mobile D. dipsaci” value was 1.
Still for that read-out and setting: as for `CC(=O)c1cccc(NC(=O)CSc2nnc(-c3ccccc3)o2)c1`, the figure is 1; as for `CCOc1ccc(-c2nc(-c3ccccc3C)no2)cc1`, 1.
On the same count and under the same terms, with `COc1ccccc1-c1nc(-c2ccc(Cl)cc2Cl)no1` the figure was 1; with `CCN(CC)C(=O)CSc1nnc(-c2cccc(Cl)c2)o1`, 1; with `Brc1cccc(-c2nc(-c3cccnc3)no2)c1`, 1.
Consider `c1ccc(-c2noc(COc3ccc4c(c3)CCCC4)n2)cc1`, for which the “proportion of mobile D. dipsaci” value is 1.
The same measure, in the same setting: as for `COc1ccc(-c2noc(COc3ccccc3C)n2)cc1`, the figure is 1; as for `Cc1cccc(OCc2nc(-c3ccc(-n4cccc4)cc3)no2)c1`, 1.
Still for that read-out and setting: with `CCCc1ccc(-c2ccc(-c3nc(-c4ccccn4)no3)cc2)cc1` the figure was 1; with `COc1ccccc1-c1nnc(SCC(=O)Nc2ccc(C)cc2)o1`, 0.885; with `CCOc1ccc(NC(=O)CSc2nnc(-c3ccccc3Cl)o2)cc1`, 1.
On to `Clc1ccccc1CSc1nnc(-c2ccncc2)o1`, for which the “proportion of mobile D. dipsaci” value is 1.
Consider `COc1ccccc1CC(=O)Nc1ccc(-c2noc(-c3ccccc3C)n2)cc1`, for which the “proportion of mobile D. dipsaci” value is 1.
The same measure, in the same setting: as for `O=C(CSc1nnc(-c2ccc(Cl)cc2)o1)NC1CCCCC1`, the figure is 1.
Same read-out and setting: as for `Clc1cc(Br)ccc1OCc1nc(-c2cccnc2)no1`, the figure is 1; as for `COc1ccc(-c2nnc(SCC(=O)Nc3ccc(Br)cc3C(C)C)o2)cc1`, 1.
On the same count and under the same terms, with `Cc1ccccc1-c1noc(COc2ccccc2)n1` the figure was 1; with `Cc1cc(C)cc(NC(=O)CSc2nnc(-c3ccccc3)o2)c1`, 1.
For `COc1nc(C)ccc1-c1noc(-c2ccccc2Cl)n1`, the “proportion of mobile D. dipsaci” value is 1.
